Screening results (PubChem BioAssay)
Shown are actives, neighbours in structure and some others; about 5% of the full set was active somewhere.
Vaccinia Venus = inhibitors of vaccinia virus (Venus reporter). AID 720580. Vaccinia virus Venus reporter expression, fluorescence. Potency, µM (doses to about 36.5 µM), hits mostly inhibitors. 330,000 tested, 0.46% active; calls by dose curve; tested in A549 cells; also: nearly all actives have a fitted effect of over 30% in size
HCMV antiviral = blocks human cytomegalovirus replication; 410,000 tested, 4.5% active; HFF cells, HCMV-luciferase reporter, 72 h; active compounds read low; activity change, negative = inhibition, % at 57.5 µM; in the data active = activity change below about -60%; inconclusive = no clear call, values can overlap the other calls; inactive = above about -39%
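Luciferase read-out from HCMV-luciferase-infected HFFs (MOI 1 PFU/cell) 72 h post infection at 37C; compounds added after 16 h cell attachment; activity normalized between buffer-only basal and Salinomycin (10uM) inhibitor controls.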
TbPYK inhibitor = inhibitors of Trypanosoma brucei pyruvate kinase. Q57TT1. TbPYK enzyme, Kinase-Glo Plus ATP luminescence, 45 min. Potency, µM (top dose mostly 76.8 µM), most hits filed as inhibitors. 410,000 tested, 0.12% active; also: nearly all actives have a fitted effect of over 50% in size
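TbPYK + substrate in 50 mM TEA pH 7.2, 100 mM KCl, 10 mM MgCl2, 0.05% BSA, 0.01% Tween-20; cpd pinned; ADP 130 uM final; 45 min RT; Kinase-Glo Plus 10 min; luminescence endpoint.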
Vaccinia mCherry = inhibitors of vaccinia virus infection (mCherry reporter signal); Vaccinia virus mCherry reporter infection, fluorescence; Potency, µM (series often up to 36.5 µM), usual class: inhibitors; 310,000 tested, 0.63% active; calls by dose curve; tested in A549 cells; also: nearly all actives have a fitted effect of over 35% in size
LmPK inh = blocks Leishmania mexicana pyruvate kinase activity | Potency, µM (series often up to 57.5 µM), actives largely listed as inhibitors | AID 1721 | Q27686 | purified LmPK, Kinase-Glo ATP luminescence, 1 h | 290,000 tested, 0.37% active
Target sequence (Q27686 whole entry, looked up): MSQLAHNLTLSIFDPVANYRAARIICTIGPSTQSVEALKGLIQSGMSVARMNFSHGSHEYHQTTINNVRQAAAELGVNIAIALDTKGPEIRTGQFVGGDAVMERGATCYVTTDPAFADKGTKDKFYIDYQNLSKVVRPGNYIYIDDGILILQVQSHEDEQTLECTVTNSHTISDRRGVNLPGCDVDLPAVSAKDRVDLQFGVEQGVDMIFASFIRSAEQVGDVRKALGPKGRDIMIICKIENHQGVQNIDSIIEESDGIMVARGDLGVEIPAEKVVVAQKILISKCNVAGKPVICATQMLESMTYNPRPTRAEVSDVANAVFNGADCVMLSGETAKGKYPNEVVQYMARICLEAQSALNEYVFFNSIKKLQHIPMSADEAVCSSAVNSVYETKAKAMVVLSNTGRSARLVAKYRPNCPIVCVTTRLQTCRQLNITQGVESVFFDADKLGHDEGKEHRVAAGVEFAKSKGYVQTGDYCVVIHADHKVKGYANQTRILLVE
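Pyruvate kinase activity monitored as ATP production (luciferase luminescence). Conditions: 0.1 nM enzyme, 0.5 mM PEP, 0.1 mM ADP, 1 h, RT; normalized against uninhibited and no-enzyme wells.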
Large screens that a line does not name were inactive; ! = a repeat was not active. Unless noted, calls follow the shape of the dose curve; as a rule, active = well fitted curve in the direction sought with a large enough effect; inconclusive = small, poorly fitted or top-dose-only effect, or another doubt; inactive = no such curve, though single readings can be large; an effect the other way counts as inactive or inconclusive.

CC1=NOC(=O)/C1=C\c1ccc(-c2ccc(Cl)cc2Cl)o1	HCMV antiviral -75
COc1ccc(-c2nnc(SCC(=O)N3CCCC3)o2)cc1	none
S=C(NCCCc1ccccc1)NC1CCCCC1	HCMV antiviral inconclusive
CCn1c(=O)c([N+](=O)[O-])c(NCCCn2ccnc2)c2ccccc21	HCMV antiviral -65
COc1ccc(OC)c(NC(=O)NNC(=O)COc2ccc([N+](=O)[O-])cc2)c1	none
Cc1ccc(CCC(=O)Nc2ccc(Cl)cc2Cl)o1	HCMV antiviral -66.3, Vaccinia mCherry inconclusive (no result: LmPK inh)
O=c1ccnc2n1COCS2	HCMV antiviral -100 (no result: Vaccinia Venus, Vaccinia mCherry)
O=C(NCCCN1CCOCC1)c1ccc(CNS(=O)(=O)c2ccc(Br)cc2)cc1	none
CN=C1NN=C(c2cc(C)n(-c3c(C)n(C)n(-c4ccccc4)c3=O)c2C)CS1	none
Cc1cc(-n2nc(C)cc2C)n2nc(C)c(-c3ccc(Cl)cc3)c2n1	none (no result: Vaccinia Venus, Vaccinia mCherry)
O=C(Nc1ccc(Cl)c(Cl)c1)c1ccc(Cn2cc(Cl)cn2)cc1	none (no result: Vaccinia Venus, Vaccinia mCherry)
CN(C)c1cccc(C(=O)Nc2ccc3nc4n(c(=O)c3c2)CCCCC4)c1	none
FC(F)(F)c1cccc(-n2cc(-c3ccccc3)[nH]c2=S)c1	none
COc1ccccc1CNS(=O)(=O)c1ccc2c(c1)CC(C)N2C(=O)C1CC1 (stereo not given)	HCMV antiviral inconclusive (no result: Vaccinia Venus, Vaccinia mCherry)
COc1c(O)cc(O)cc1O	none (no result: HCMV antiviral, TbPYK inhibitor, LmPK inh)
COC(=O)c1cnc(Oc2ccc(NC(=O)NC(=O)c3c(OC)cccc3OC)cc2)cc1C(F)(F)F	Vaccinia Venus inconclusive, HCMV antiviral -97.9, Vaccinia mCherry inconclusive
COc1cc(-c2noc(C)c2/C=C/c2ccc(OC(C)=O)cc2)cc(OC)c1OC	Vaccinia Venus inconclusive, HCMV antiviral -65, Vaccinia mCherry inconclusive
CN(C)S(=O)(=O)c1ccc(Cl)c(NC(=O)CSc2nc3c(cc2C#N)C(=O)CCC3)c1	none
CN(Cc1ccc(Cl)c(Cl)c1)C(c1cc2ccccc2o1)c1nnnn1C(C)(C)C (stereo not given)	HCMV antiviral -78 (no result: LmPK inh)
Cc1ccc(OCC(O)CNS(=O)(=O)c2ccccc2C(=O)N2CCCCC2)cc1 (stereo not given)	none (no result: Vaccinia Venus, Vaccinia mCherry)
CCCc1ccc(OCc2ccc(C(=O)N3CCCC3)o2)cc1	none
CC1(C)Cc2ccccc2C(NNC(=O)c2cccnc2)=N1	HCMV antiviral -92 (no result: Vaccinia mCherry)
CCCn1c(C(C)NS(=O)(=O)c2ccccc2)n[nH]c1=S (stereo not given)	TbPYK inhibitor inconclusive (no result: Vaccinia Venus, Vaccinia mCherry)
COc1ccc(C)cc1NC(=O)C(NCC(O)c1ccccc1)c1ccccc1 (stereo not given)	none (no result: Vaccinia Venus, Vaccinia mCherry)
Cc1ccc(NC(=O)Nc2cccc([N+](=O)[O-])c2)nc1	none
COc1ccc(CN2C(=O)c3cccnc3C2=O)cc1S(=O)(=O)N(C)Cc1ccco1	none
O=[N+]([O-])c1ccc(-c2ccc(S(=O)(=O)NCCN3CCCC3)cc2)cc1	HCMV antiviral -71.4
CC(C)(CNC(=O)C1CCN(S(=O)(=O)c2cc([N+](=O)[O-])ccc2Cl)CC1)N1CCOCC1	Vaccinia Venus inconclusive, Vaccinia mCherry 14µM (no result: LmPK inh)
Cc1c(CCOC(=O)CC23CC4CC(CC(C)(C4)C2)C3)sc[n+]1CC(=O)c1ccccc1	HCMV antiviral -71 (no result: Vaccinia Venus, Vaccinia mCherry)
N#CC1CN(C(c2ccccc2)c2ccccc2)C1	HCMV antiviral inconclusive
Cc1ccnc(Nc2nc(-c3sc(C)nc3C)cs2)c1	Vaccinia Venus inconclusive, HCMV antiviral -106.6, Vaccinia mCherry 3.55µM (no result: LmPK inh)
Cc1cc(C)c2nc(C)cc(N/N=C/c3ccc(O)cc3)c2c1	Vaccinia Venus inconclusive, HCMV antiviral -100, Vaccinia mCherry inconclusive
CC(C)(C)c1ccc(C(=O)NC(=S)Nc2sc3c(c2C#N)CCC3)cc1	none
COc1cc2c(cc1OC)[C@@H]1C(=O)c3ccc4c(c3O[C@@H]1CO2)C[C@H](C(C)C)O4	HCMV antiviral -93.8
COc1cccc(/C=C/C(=O)c2ccc3c(c2)OCCO3)c1OC	Vaccinia Venus inconclusive, HCMV antiviral -95.7, Vaccinia mCherry inconclusive
COc1cc(CNC(C)(C)CO)cc(Br)c1OCc1ccc(Cl)cc1	Vaccinia Venus inconclusive, HCMV antiviral inconclusive, Vaccinia mCherry inconclusive
CN(C)c1ccc(/C=C/C=C2/SC(=S)N(c3ccccc3)C2=O)cc1	TbPYK inhibitor inconclusive, LmPK inh 13µM
CNC(CC(=O)c1ccc([N+](=O)[O-])cc1)C(Cl)(Cl)Cl (stereo not given)	TbPYK inhibitor 13µM (no result: HCMV antiviral)
COc1ccc(NC(=O)Cn2c(=O)n(-c3cc(C)cc(C)c3)c(=O)c3oc4ccccc4c32)cc1OC	HCMV antiviral -83.5 (no result: LmPK inh)
CCn1nc(C)c(CN2CCc3c([nH]c4ccccc34)C2c2ccc(F)c(OC)c2)c1C (stereo not given)	HCMV antiviral -76
COc1cc(/C=C2/SC(=O)NC2=O)ccc1Oc1ccc([N+](=O)[O-])cc1[N+](=O)[O-]	Vaccinia mCherry inconclusive
COc1cc(/C=N/NC(=O)c2ccc(O)cc2)ccc1Oc1ccc([N+](=O)[O-])cn1	HCMV antiviral -62
O=S(=O)(c1ccccc1)N1CCN(C(=S)NCCc2ccccc2)CC1	HCMV antiviral -72.3
Cc1ccc2c(c1N)C(=O)c1ccccc1C2=O	none (no result: LmPK inh)
COc1cc2c(=O)n(CCC(=O)NCC3CCCO3)c(=O)n(CC(=O)Nc3c(C)cccc3C)c2cc1OC (stereo not given)	none (no result: LmPK inh)
O=S(=O)(CC(CN1CCCCC1)N1CCCCC1)c1ccc2ccccc2c1 (stereo not given)	Vaccinia Venus inconclusive, HCMV antiviral -73.1, Vaccinia mCherry inconclusive
CC(C)(C)c1ccc(-c2noc(CCC(=O)N3CCOCC3)n2)cc1	none
CCOc1cc(/C=C\[N+](=O)[O-])ccc1OCC(=O)N1CCOCC1	HCMV antiviral -92, TbPYK inhibitor inconclusive
COc1cccc2cc(-c3nc4sc(C(=O)Nc5ccc(F)cc5F)c(C)c4c(=O)[nH]3)c(=O)oc12	HCMV antiviral active (no result: LmPK inh)
CC(=O)c1ccc(NS(=O)(=O)c2ccc(C)cc2)cc1	none
N=c1c2c(-c3ccccc3)c(-c3ccccc3)n(Cc3ccco3)c2ncn1CCCn1ccnc1	Vaccinia Venus inconclusive, HCMV antiviral -97.5
COc1cc(OC)cc(C(=O)NCC(=O)NCC(c2ccco2)N2CCCCC2)c1 (stereo not given)	none (no result: LmPK inh)
CCCCN(c1ccccc1)S(=O)(=O)c1ccc2c(c1)CC(C)N2C(=O)C1CC1 (stereo not given)	none (no result: LmPK inh)
CC(=O)CCSc1ncnc2sc(-c3ccccc3)cc12	HCMV antiviral -111.7
CCOc1cccc(-c2nc3ccccc3c(=O)o2)c1	none (no result: LmPK inh)
COCCN1C(=O)c2cc(C(=O)Nc3cccc(F)c3)ccc2C1Nc1cccc(F)c1 (stereo not given)	Vaccinia Venus inconclusive
COC(=O)c1c(C)oc2ccc(N(C(=O)c3ccncc3)S(=O)(=O)c3cc(C)c(C)cc3C)cc12	HCMV antiviral -60.1 (no result: LmPK inh)
CNC(=O)c1c(NC(=O)c2ccc(S(=O)(=O)N3CCCCC3)cc2)sc2c1CCC2	none (no result: LmPK inh)
CC1(C(=O)NS(=O)(=O)c2ccc(C#N)cc2)CCN1C(=O)CCC1CCCC1 (stereo not given)	none (no result: LmPK inh)
Cc1nc(SCC(=O)N2CCOCC2)c2c(C)c(C)sc2n1	none
CCCC(=O)Nc1cccc(NC(=O)Cc2ccc(Cl)cc2)c1	none (no result: LmPK inh)
Cc1ccc(NC(=O)CSc2nc(C)c(Cc3ccccc3)c(=O)[nH]2)cc1	HCMV antiviral -64!
COc1ccc(-n2c(C)cc(C(=O)CN3C(=O)C(=O)N(Cc4ccccc4)C3=O)c2C)cc1	none (no result: Vaccinia Venus, Vaccinia mCherry)
